# An excerpt weighted towards active compounds, which were near 7.3% of everything screened.
# FMDV antiviral – High Throughput Screening for Foot and Mouth Disease Virus Antivirals; FMDV antiviral cell-based qHTS; Potency, µM (doses to about 57.9 µM), actives largely listed as inhibitors; actives 1.2% (n = 410,000); AID 1159524, 2015; calls by dose curve; tested in HEK293T cells; further: read-out not given here; nearly all actives have a fitted effect of over 45% in size
# Vaccinia Venus – qHTS for Stage-Specific Inhibitors of Vaccinia Orthopoxvirus: Venus Reporter Primary qHTS | Vaccinia virus Venus reporter expression, fluorescence | actives 0.46% (n = 330,000) | Potency, µM (highest dose often 36.5 µM), actives largely listed as inhibitors; calls by dose curve; tested in A549 cells; further: nearly all actives have a fitted effect of over 30% in size
# HCMV antiviral – qHTS Assay for inhibitors of the human cytomegalovirus (HCMV); actives 4.5% (n = 410,000); HFF cells, HCMV-luciferase reporter, 72 h; active compounds read low; activity change, negative = inhibition, % at 57.5 µM; in the data active means activity change below about -60%; inconclusive means no clear call, values can overlap the other calls; inactive means above about -39%
#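 Steps: HFFs plated, 16 h 37C; compounds added; HCMV-luciferase added to MOI 1 PFU/cell; 72 h 37C; OneGlo reagent, 5 min room temperature; luminescence read, normalized to controls.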
# HCV inh – qHTS Assay for Inhibitors of Hepatitis C Virus (HCV). actives 3.4% (n = 340,000). AID 651820, 2012. Huh7.5.1 HCVcc-Cre infection, luciferase reporter, 44 h. Potency, µM (series often up to 41.8 µM), hits mostly inhibitors; active means well fitted inhibition curve with a large enough effect; inconclusive means small, poorly fitted or top-dose-only effect, or another doubt; inactive means no such curve, though single readings can be large or run the other way
#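 1,000 cells/well; 4 h culture; + compound; + HCVcc-Cre (~0.5 moi); 44 h; luciferase substrate, RT 15 min; read 15 sec.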
# VACV mCherry inh – qHTS for Stage-Specific Inhibitors of Vaccinia Orthopoxvirus: mCherry Reporter Primary qHTS | Vaccinia virus mCherry reporter infection, fluorescence | Potency, µM (doses to about 36.5 µM), usual class: inhibitors | actives 0.63% (n = 310,000); calls by dose curve; tested in A549 cells; further: nearly all actives have a fitted effect of over 35% in size
# Numbers stand for hits; . = inactive; ? = inconclusive; / = no result shown; + = active, no number; ! = not confirmed by another sample; [ ] = dose if it differs, or a comment.
SMILES,FMDV antiviral,Vaccinia Venus,HCMV antiviral,HCV inh,VACV mCherry inh
COc1ccc(OC)c(NC(=O)N2CCC3(CC2)Oc2ccccc2C(=O)N3Cc2ccccc2F)c1,.,.,.,/,.
CC(CNC(=O)CN1C(=O)COc2ccc(S(=O)(=O)N3CCCCCC3)cc21)c1ccccc1 (stereo unspecified),.,.,.,/,.
O=C(CN1C(=O)COc2ccc(S(=O)(=O)N3CCCCCC3)cc21)NCCc1ccccc1,.,.,.,/,.
CCCCC[C@@H](C)N1C[C@@H](COCc2ccccc2)Oc2cc(N3CC[C@@H](N(C)C)C3)ccc2S1(=O)=O,.,.,.,/,.
COc1cccc(C2=CC(=O)C[C@H](c3ccc4c(c3)OCO4)C2)c1OC,.,.,/,10µM,.
CC(=O)c1cccc(NC(=O)/C=C/c2ccc([N+](=O)[O-])s2)c1,?,.,-96,?,.
CC1CCc2cc(F)ccc2N1C(=O)CCl (stereo unspecified),14.1µM,.,/,?,.
CSc1ccc(CN(C)C(=O)CNC(=O)CNS(=O)(=O)c2ccc(C)c(C)c2)cc1,.,.,.,?,.
COCc1ccc(CN2CCOc3c(O)cc(-c4cc(C)c5ccc(F)cc5n4)cc3C2)o1,.,.,/,/,.
CCOC(=O)N1CCN(C2=Nc3cccc4cccc2c34)CC1,/,.,.,.,.
CCOC(=O)N1CCN(Cc2nc3cc(NC(=O)C(C)C)ccc3n2C(C)C)CC1,.,.,?,/,.
Clc1ccc(-c2csc3ncnc(Cl)c23)cc1,?,.,.,.,.
CC(C)(C)OC(=O)N(Cc1ccccc1)Cc1cccc(OCc2cccc(NC(=O)C3CC3)c2)c1,?,?,?,1.3µM,.
CCOC(=O)COc1c(Cl)cc(C2NC(=S)NC(c3ccccc3)=C2C(C)=O)cc1OCC (stereo unspecified),.,.,-60,.,.
Cc1c(C(=O)N2CCN(C(C)C)CC2)sc2ncnc(NCc3ccco3)c12,.,.,/,/,.
O=c1c2ccccc2nc(/C=C/c2ccc(O)cc2)n1CCc1ccccc1,35µM,.,?,13µM,?
O=c1c2ccccc2nnn1Cc1ccco1,/,/,.,/,/
COc1cnc(-c2ccccn2)nc1N(C)C,.,.,-99,?,?
O=C1NC(=O)C(=Cc2ccc(-c3ccc(Cl)cc3)o2)C(=O)N1,32µM,?,/,.,.
O=C(CSc1nc2ccccc2c2nc(-c3ccccc3)nn12)Nc1ccc(F)cc1,.,.,+,/,.
Nc1c(C(=O)Nc2ccc(OC(F)(F)F)cc2)sc2nc3c(cc12)N1CCC3CC1,25µM,?,-78,/,?
CC(=O)c1cc(-c2ccc(F)cc2)n(CCC(=O)Nc2nc3ccc(C)cc3s2)c1C,.,.,.,/,.
C=CCSc1ncc(CO)n1Cc1ccccc1,.,.,?,.,.
CCC(C)(C)n1nnnc1C(c1cc2ccc(OC)cc2[nH]c1=O)N1CCc2ccccc21 (stereo unspecified),.,/,.,.,/
O=C(c1ccco1)N1CCN(c2nc(C3CC3)nc3c2nnn3Cc2ccccc2Cl)CC1,35µM,?,.,?,?
SMILES,FMDV antiviral,Vaccinia Venus,HCMV antiviral,HCV inh,VACV mCherry inh
Cc1cccc(Nc2nc(N)c([N+](=O)[O-])c(N3CCN(C)CC3)n2)c1,.,?,.,?,?
O=C(NCCn1cc(SCc2ccc(F)cc2)c2ccccc21)c1c(F)cccc1F,?,.,.,?,.
c1ccc(CC2CCN(C3=Nc4cccc5cccc3c45)CC2)cc1,?,.,/,11µM,.
Cc1cc(C)cc(NC(=O)/C=C/c2ccc([N+](=O)[O-])s2)c1,.,.,-92,?,.
COc1ccc(CNC(=O)C[C@H]2C[C@H](C(=O)N(C(C)C)C(C)C)[C@@]3(C)c4[nH]c5ccc(Cl)cc5c4CCN3C2=O)cc1OC,?,?,.,13µM,?
Cc1ccccc1OCC(=O)NCC(=O)OCC(=O)c1ccc(F)cc1,/,.,/,/,.
O=C(COc1ccc([N+](=O)[O-])cc1)N1CCC(c2nc3ccccc3s2)CC1,?,.,-61,/,.
Cc1nn(C)cc1CN1CCOc2ccc(C(C)(O)COc3ccccc3)cc2C1 (stereo unspecified),.,?,/,/,.
CCCCC[C@@H](C)N1C[C@H](COCc2ccccc2)Oc2cc(N3CC[C@@H](N(C)C)C3)ccc2S1(=O)=O,.,.,-101.7,/,.
CC(=O)N1CCN(c2ccc(Nc3ncnc4c3oc3ccccc34)cc2)CC1,28.2µM,?,?,?,.[1.46 µM]
O=C(Cn1c2ccccc2c(=O)c2ccccc21)N/N=C/c1cc([N+](=O)[O-])ccc1N1CCCCCC1,.,.,-73.0,2.51µM,.
NC(=NCc1ccc(Cl)cc1Cl)NC(=O)c1nc(Cl)c(N)nc1N,.,.,/,/,.
COc1ccc(Oc2nc(-c3ccccn3)ncc2OC)cc1,.,?,.,?,.
COc1cc(CNCCc2c[nH]c3ccccc23)ccc1OCc1ccc(F)cc1,.,?,.,12.6µM,10µM
CC(=O)N1c2ccc(S(=O)(=O)N3CCC(C(=O)N4CCN(c5ccc(Cl)cc5)CC4)CC3)cc2CC1C (stereo unspecified),?,/,-74.3,10µM,/
COCc1cc(C)n(CC(=O)NCc2ccccc2)c(=O)c1C#N,.,/,.,.,/
Cc1ccccc1Cn1ccc(NC(=O)CCSc2nc(-c3ccco3)cc(C(F)(F)F)n2)n1,.,.,.,3.16µM,/
CCOc1cc(CNC2CCCC2)cc(Cl)c1OCc1ccccc1,.,?,.,13µM,.[1.46 µM]
O=S(=O)(NCc1nc(N2CCCC2)c2cc(Cl)ccc2n1)c1ccccc1OC(F)(F)F,.,.,/,/,.
Cc1ccc(N=N/C(=C\O)C(=O)c2ccncc2)cc1,?,.,.,?,/
O=c1cc2c(nn1Cc1ccccc1)-c1ccccc1CC2,.,.,-100.3,.,.
N#Cc1ccccc1Cn1c(=O)n(Cc2ccc(C(=O)NCc3ccco3)cc2)c(=O)c2sccc21,.,.,.,?,.
COc1ccc(C2NC(=S)N(Cc3ccc(Cl)cc3)C(C)=C2C(C)=O)cc1 (stereo unspecified),/,/,.,/,/
CCn1c(COc2cccc(C)c2C)nnc1SCC(=O)N1CCN(c2ccc(OC)cc2)CC1,?,/,-97.1,?,/
COc1ccc(NC(=O)c2cc(S(=O)(=O)N3CCCCC3)ccc2OC)cc1,.,/,-73,.,/
SMILES,FMDV antiviral,Vaccinia Venus,HCMV antiviral,HCV inh,VACV mCherry inh
COc1cccc(C(=O)N2c3nc(-c4ccco4)nn3C3(CCCCC3)[C@@H]3CCCC[C@@H]32)c1,.,.,-64.2,/,.
NC(=O)C(C(=O)/C=C/c1ccc(Cl)cc1)=C1SCCS1,?,/,-101,?,/
O=[N+]([O-])c1ccc(-c2csc(Nc3ccccc3)n2)cc1,/,.,/,/,.
CCN(CC)S(=O)(=O)c1ccc(N2CCOCC2)c(NC(=O)c2cc3ccccc3o2)c1,.,.,-73,/,.
COc1cccc(CNC(=O)c2c(OC)cc(=O)n3c2CCN(C(=O)C2CC24CCCCC4)CC3)c1 (stereo unspecified),.,.,/,/,.
Cc1cccn2c(=O)cc(CSc3nnc(NC(=O)COc4ccc(F)cc4)s3)nc12,.,.,.,/,.

# From PubChem BioAssay
